{
  "source": "PubChem BioAssay (Tox21)",
  "key": {"[1]": {"experiment": "qHTS assay for identifying genotoxic compounds that show differential cytotoxicity against isogenic chicken DT40 cell lines with known DNA damage response pathways - wild type cell line (AID 743012); further: potency means the concentration at half of the fitted maximal effect; nearly all actives have a fitted effect of over 60% in size", "how_it_was_run": "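Viability by ATP luminescence (CellTiter-Glo, 30 min RT) after 40 h compound treatment at 37 C/5% CO2, using 300 parental DNA repair-proficient DT40 cells per well.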"}, "[2]": {"experiment": "qHTS assay for identifying genotoxic compounds that show differential cytotoxicity against isogenic chicken DT40 cell lines with known DNA damage response pathways - Rev3 mutant cell line (AID 743014); further: potency means the concentration at half of the fitted maximal effect; nearly all actives have a fitted effect of over 55% in size"}, "[3]": {"experiment": "qHTS assay for identifying genotoxic compounds that show differential cytotoxicity against isogenic chicken DT40 cell lines with known DNA damage response pathways - Rad54/Ku70 mutant cell line (AID 743015); further: potency means the concentration at half of the fitted maximal effect; nearly all actives have a fitted effect of over 60% in size"}, "[4]": {"experiment": "qHTS assay to identify small molecule antagonists of the androgen receptor (AR) signaling pathway - cell viability counter screen (AID 743033; further: nearly all actives have a fitted effect of over 45% in size; further: potency means the concentration at half of the fitted maximal effect)"}, "[5]": {"experiment": "qHTS assay to identify small molecule antagonists of the androgen receptor (AR) signaling pathway using the MDA cell line - cell viability counter screen (AID 743041; further: nearly all actives have a fitted effect of over 45% in size; further: potency means the concentration at half of the fitted maximal effect)", "how_it_was_run": "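Using the breast carcinoma line MDA-kb2 AR-luc, test chemicals were co-incubated with R1881 for 16 h; CellTiter-Fluor reagent, added at 15.5 h, provided a fluorescence measure of live cells.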"}, "[6]": {"target": "Androgen receptor (Homo sapiens) (UniProt P10275)", "sequence (P10275 whole entry, looked up)": "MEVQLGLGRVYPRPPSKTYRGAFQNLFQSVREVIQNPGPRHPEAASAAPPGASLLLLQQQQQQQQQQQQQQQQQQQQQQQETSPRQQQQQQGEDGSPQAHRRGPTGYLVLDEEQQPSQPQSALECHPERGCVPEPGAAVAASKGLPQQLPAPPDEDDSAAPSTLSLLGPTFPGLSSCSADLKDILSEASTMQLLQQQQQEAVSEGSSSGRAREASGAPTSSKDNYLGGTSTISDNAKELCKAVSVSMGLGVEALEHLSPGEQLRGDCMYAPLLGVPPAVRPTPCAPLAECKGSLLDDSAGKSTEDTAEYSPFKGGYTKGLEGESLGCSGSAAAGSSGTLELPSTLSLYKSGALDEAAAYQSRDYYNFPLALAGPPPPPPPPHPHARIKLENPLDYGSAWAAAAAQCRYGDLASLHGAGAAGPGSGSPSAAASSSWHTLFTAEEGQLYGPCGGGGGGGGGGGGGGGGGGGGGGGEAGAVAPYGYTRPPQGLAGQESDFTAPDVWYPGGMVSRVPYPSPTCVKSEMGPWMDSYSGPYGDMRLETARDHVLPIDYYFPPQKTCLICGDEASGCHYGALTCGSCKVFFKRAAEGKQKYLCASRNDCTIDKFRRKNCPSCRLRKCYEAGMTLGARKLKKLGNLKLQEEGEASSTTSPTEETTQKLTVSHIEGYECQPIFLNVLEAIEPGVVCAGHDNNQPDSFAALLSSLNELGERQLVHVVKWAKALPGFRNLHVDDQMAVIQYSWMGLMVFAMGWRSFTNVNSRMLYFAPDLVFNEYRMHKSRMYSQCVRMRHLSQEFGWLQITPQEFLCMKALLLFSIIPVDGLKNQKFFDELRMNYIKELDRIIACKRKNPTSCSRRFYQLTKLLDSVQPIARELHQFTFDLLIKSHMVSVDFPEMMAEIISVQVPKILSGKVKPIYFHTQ", "experiment": "qHTS assay to identify small molecule agonists of the androgen receptor (AR) signaling pathway using the MDA cell line (AID 743040; further: nearly all actives have a fitted effect of over 20% in size)", "how_it_was_run": "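Stable MMTV-luciferase reporter in MDA-kb2 cells; note the promoter carries GR as well as AR response elements. 16 h compound treatment, 37C, 0% CO2; ONE-Glo luminescence endpoint.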"}, "[7]": {"target": "Androgen receptor (Homo sapiens) (UniProt P10275)", "experiment": "qHTS assay to identify small molecule antagonists of the androgen receptor (AR) signaling pathway using the MDA cell line (AID 743042; further: potency means the concentration at half of the fitted maximal effect; nearly all actives have a fitted effect of over 55% in size)", "how_it_was_run": "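Antagonist mode: compounds plus R1881 agonist added to MDA-kb2 AR-luc cells, incubated 16 h at 37C. Luciferase reporter luminescence quantified, with multiplexed CellTiter-Fluor readout for cell viability.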"}, "[8]": {"target": "Androgen receptor (Homo sapiens) (UniProt P10275)", "experiment": "qHTS assay to identify small molecule antagonists of the androgen receptor (AR) signaling pathway (AID 743035; active means well fitted inhibition curve with a large enough effect in the signal ratio in the repeat runs, not every such curve was filed as active; the % refers to the signal ratio)", "how_it_was_run": "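Antagonist mode: AR-bla HEK293 cells co-treated with test compounds and agonist R1881 for 16 h at 37C, 5% CO2. Beta-lactamase activity read as FRET fluorescence after 2 h room-temperature substrate loading.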"}, "[9]": {"target": "Androgen receptor (Homo sapiens) (UniProt P10275)", "experiment": "qHTS assay to identify small molecule agonists of the androgen receptor (AR) signaling pathway (AID 743036; active means well fitted activation curve with a large enough effect in the signal ratio in the repeat runs, with a control signal flat, not every such curve was filed as active; the % refers to the signal ratio)", "how_it_was_run": "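Reporter line: GeneBLAzer AR-UAS-bla-GripTite (HEK293). Steps: plate cells, 4 h rest, add compounds, 16 h at 37C, add LiveBLAzer B/G substrate, 2 h at RT, read fluorescence.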"}},
  "note": "Inconclusive results are not listed. Entries that show only a call come without a potency. Activity calls are given as the source filed them. Unless noted, the call rests on the fitted dose curve; in most records, active means well fitted curve in the direction sought with a large enough effect in the repeat runs; inconclusive means weak or mixed curves; inactive means no such curve, though single readings can be large; an effect the other way counts as inactive or inconclusive.",
  "data": [
    {"smiles": "CSCCCN=C=S", "values": [
      {"measurement": "Potency", "setting": "[1]", "value": "48.6 µM (active)"},
      {"measurement": "Potency", "setting": "[2]", "value": "27.3 µM (active)"},
      {"measurement": "Potency", "setting": "[3]", "value": "43.3 µM (active)"},
      {"measurement": "Potency", "setting": "[4]", "value": "inactive"},
      {"measurement": "Potency", "setting": "[5]", "value": "inactive"}
    ]},
    {"smiles": "CC1(C)[C@H](C(=O)O[C@H](C#N)c2cccc(Oc3ccccc3)c2)[C@@H]1/C=C(\\Cl)C(F)(F)F", "values": [
      {"measurement": "Potency", "setting": "[1]", "value": "50.5 µM (active)"},
      {"measurement": "Potency", "setting": "[2]", "value": "50.5 µM (active)"},
      {"measurement": "Potency", "setting": "[5]", "value": "inactive"}
    ]},
    {"smiles": "CCCN(CCC)CCc1c[nH]c2ccccc12", "values": [
      {"measurement": "Potency", "setting": "[1]", "value": "53.8 µM (active)"},
      {"measurement": "Potency", "setting": "[4]", "value": "inactive"},
      {"measurement": "Potency", "setting": "[5]", "value": "inactive"}
    ]},
    {"smiles": "Nc1ccc(Cc2ccc(N)c(Cl)c2)cc1Cl", "values": [
      {"measurement": "Potency", "setting": "[1]", "value": "74.4 µM (active)"},
      {"measurement": "Potency", "setting": "[5]", "value": "inactive"}
    ]},
    {"smiles": "COP(=O)(OC)SCn1c(=O)oc2cc(Cl)cnc21", "values": [
      {"measurement": "Potency", "setting": "[4]", "value": "inactive"},
      {"measurement": "Potency", "setting": "[6]", "value": "inactive"},
      {"measurement": "Potency", "setting": "[5]", "value": "inactive"},
      {"measurement": "Potency", "setting": "[7]", "value": "48.6 µM (active)"}
    ]},
    {"smiles": "O=CC(Br)(Br)Br", "values": [
      {"measurement": "Potency", "setting": "[2]", "value": "24.3 µM (active)"},
      {"measurement": "Potency", "setting": "[4]", "value": "21.8 µM (active)"},
      {"measurement": "Potency", "setting": "[5]", "value": "inactive"}
    ]},
    {"smiles": "CN(C)C1CSSSC1", "values": [
      {"measurement": "Potency", "setting": "[3]", "value": "21.7 µM (active)"},
      {"measurement": "Potency", "setting": "[4]", "value": "inactive"},
      {"measurement": "Potency", "setting": "[5]", "value": "inactive"}
    ]},
    {"smiles": "CC(C)(C)c1cc([N+](=O)[O-])cc(C(C)(C)C)c1O", "values": [
      {"measurement": "Potency", "setting": "[2]", "value": "10.9 µM (active)"},
      {"measurement": "Potency", "setting": "[3]", "value": "7.7 µM (active)"},
      {"measurement": "Potency", "setting": "[4]", "value": "5.49 µM (active)"},
      {"measurement": "Potency", "setting": "[5]", "value": "12.2 µM (active)"}
    ]},
    {"smiles": "CCCSP(=O)(OCC)SCCC", "values": [
      {"measurement": "Potency", "setting": "[1]", "value": "28.3 µM (active)"},
      {"measurement": "Potency", "setting": "[4]", "value": "inactive"},
      {"measurement": "Potency", "setting": "[8]", "value": "inactive"},
      {"measurement": "Potency", "setting": "[9]", "value": "inactive"},
      {"measurement": "Potency", "setting": "[6]", "value": "inactive"},
      {"measurement": "Potency", "setting": "[5]", "value": "inactive"}
    ]}
  ]
}
